# In PubChem BioAssay (NCI):
# “And” between values parts separate entries of the source, which are not always exact repeats. Equal values may be shown once. About 79,000 compounds went through this panel and 15% of them were active in at least one assay; those are over-represented in the sample as a whole. Unmarked numbers belong to inactive results. The source made the active and inactive calls. Rule as the data show it: active = growth inhibition above about 70%; inactive = the rest.
# Experiments:
# [1] = NCI Yeast Anticancer Drug Screen. Data for the rad50 strain (AID 155);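 also: 0% = growth of vehicle-only cultures of the same strain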; details: S. cerevisiae rad50 strain growth inhibition, hits give high values
# How it was run: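 Compounds were tested on a yeast strain with an engineered DNA damage repair alteration; the reported value is growth inhibition normalised to vehicle treatment.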
# [2] = NCI Yeast Anticancer Drug Screen. Data for the mec2-1 strain (AID 157); details: S. cerevisiae mec2-1 strain, hits give high values
# How it was run: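 Growth inhibition is read against vehicle-treated controls after compound exposure of the mec2-1 yeast strain, which is defective in DNA damage repair or cell cycle control.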
# [3] = NCI Yeast Anticancer Drug Screen. Data for the sgs1 mgt1 strain (AID 161);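 also: 0% = growth of cultures given vehicle only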; details: S. cerevisiae sgs1 mgt1 strain, hits give high values
# How it was run: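 Yeast cells carrying a defined DNA-repair defect were exposed to test compounds. Growth inhibition was measured relative to vehicle-treated controls.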
# [4] = NCI Yeast Anticancer Drug Screen. Data for the cln2 rad14 strain (AID 165);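 also: 0% = growth equal to vehicle treated cultures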; details: S. cerevisiae cln2 rad14 strain, hits give high values
# How it was run: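 Growth inhibition, relative to vehicle-treated controls, is the read-out. The test organism is a yeast strain with defined genetic alterations, cln2 rad14.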
# [5] = NCI Yeast Anticancer Drug Screen. Data for the bub3 strain (AID 167); details: S. cerevisiae bub3 mutant strain, hits give high values
# How it was run: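 Growth of a checkpoint-deficient yeast mutant is measured after compound exposure. Values represent inhibition relative to vehicle.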
# [6] = NCI Yeast Anticancer Drug Screen. Data for the mlh1 rad18 strain (AID 175); details: S. cerevisiae mlh1 rad18 strain growth inhibition, hits give high values
# How it was run: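 Cells of a genetically altered yeast strain, deficient in DNA damage repair, were treated with compound. Their growth was then compared with that of vehicle-treated cultures to give inhibition.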
# [7] = at 5.0 µM (retest, dose inferred, filed as 0.5)
# [8] = at 50.0 µM (retest, dose inferred, filed as 5.0)
Compound,"growth inhibition [1, 7]","growth inhibition [1, 8]",growth inhibition ([1]; at 50.0 µM),"growth inhibition [2, 7]","growth inhibition [2, 8]",growth inhibition ([2]; at 50.0 µM),"growth inhibition [3, 7]","growth inhibition [3, 8]",growth inhibition ([3]; at 50.0 µM),"growth inhibition [4, 7]","growth inhibition [4, 8]",growth inhibition ([4]; at 50.0 µM),"growth inhibition [5, 7]","growth inhibition [5, 8]",growth inhibition ([5]; at 50.0 µM),"growth inhibition [6, 7]","growth inhibition [6, 8]",growth inhibition ([6]; at 50.0 µM)
[C](#Cc1ccccc1)[Hg][C]#Cc1ccccc1,65%,99% (active),98.8% (active),94% (active),99% (active),98.8% (active),94% (active),100% (active),99% (active),26%,99% (active),84.9% (active),21%,99% (active),98.3% (active),24%,99% (active),98.8% (active)
C[n+]1[se]nc2cc(C(=O)c3ccccc3)ccc21 (tested in a mixture with another compound),99% (active),99% (active),99.3% (active),99% (active),99% (active),99.2% (active),98% (active),99% (active),99% (active),96% (active),99% (active),99% (active),98% (active),99% (active),99% (active),99% (active),99% (active),99.3% (active)
O=[As]c1ccc([N+](=O)[O-])cc1 (stereo not drawn),80% (active),100% (active),99.6% (active),89% (active),100% (active),99.7% (active),39%,99% (active),99.7% (active),58%,98% (active),98.9% (active),99% (active),100% (active),99.3% (active),89% (active),99% (active),99.5% (active)
CCOCCOC(=O)Cc1ccccc1,5%,42%,64.3%,2%,6%,98.3% (active),-1%,6%,46.9%,4%,16%,55.6%,7%,12%,94% (active),6%,19%,95.5% (active)
C[CH2][Sn]([CH2]C)([CH2]C)[O]C(=O)CO,9%,98% (active),82.2% (active),10%,99% (active),87% (active),17%,98% (active),86.6% (active),-11%,93% (active),55.4%,7%,98% (active),86.8% (active),12%,98% (active),84.9% (active)
c1ccc2c(c1)c1cccc3c4c5ccccc5c5cccc(c2c13)c54,-1%,-1%,1.9%,-2%,0%,15.7%,-2%,-1%,11.4%,1%,-5%,78.1% (active),0%,1%,-1.25%,-3%,-2%,14.6%
C=CO/C(C)=C(\[Se]c1ccccc1)C(C)=O,4%,89% (active),93.4% (active),3%,91% (active),85.9% (active),7%,89% (active),91.8% (active),-10%,38%,57%,-8%,65%,75% (active),6%,91% (active),91% (active)
CC[n+]1c(-c2ccccc2)c2cc(N)ccc2c2ccc(N)cc21,39% and 29%,91% (active) and 92% (active),81.6% (active) and 83.3% (active),7% and -18%,45% and 13%,3.7% and 3.85%,-4% and -13%,16% and 27%,23.3% and 32.1%,2% and -6%,27% and 40%,11.8% and 34.9%,-7% and -2%,27% and 24%,52.9% and 5.2%,-17% and -4%,25% and 20%,20.2% and 34.6%
CCC1CC2CCC(O2)C(C)C(=O)OC(C)CC2CCC(O2)C(C)C(=O)OC(CC)CC2CCC(O2)C(C)C(=O)OC(C)CC2CCC(O2)C(C)C(=O)O1 (stereo not drawn),-7%,71% (active),82.3% (active),23%,88% (active),84.5% (active),-1%,74% (active),80.7% (active),25%,79% (active),66.2%,-4%,79% (active),79.2% (active),-15%,85% (active),73.2% (active)
[Cl][Hg][CH2]CC1CC=CCC1 (stereo not drawn),99% (active),99% (active),99.2% (active),100% (active),100% (active),99.5% (active),100% (active),99% (active),99.6% (active),100% (active),99% (active),99.5% (active),99% (active),99% (active),99.6% (active),100% (active),100% (active),99.5% (active)
CCOP(=O)(Cc1cccc2ccccc12)OCC,5%,13%,4.65%,5%,-6%,-7.95%,4%,17%,13.4%,2%,14%,2.1%,14%,2%,19.9%,17%,29%,-3.35%
CC(O)([CH2][Hg][Cl])C(O)[CH2][Hg][Cl] (stereo not drawn),98% (active),99% (active),99.2% (active),99% (active),100% (active),99.5% (active),98% (active),99% (active),99.3% (active),98% (active),99% (active),97.7% (active),99% (active),99% (active),99.4% (active),99% (active),99% (active),97.5% (active)
Cc1cc(C)[n+](CCOc2ccc(/C(=C(/Cl)c3ccccc3)c3ccccc3)cc2)c(C)c1,99% (active),99% (active),91.7% (active),83% (active),83% (active),91.9% (active),73% (active),73% (active),92.2% (active),97% (active),97% (active),91.7% (active),67%,67%,90% (active),82% (active),82% (active),89.8% (active)
CC1CN1C1=C(F)C(=O)C(N2CC2C)=C(F)C1=O (stereo not drawn),98% (active),99% (active),90.8% (active),100% (active),99% (active),94% (active),99% (active),99% (active),91% (active),99% (active),99% (active),91% (active),99% (active),99% (active),92.5% (active),99% (active),99% (active),91.5% (active)
O=[C-]CCCCCC[C-]=O.[C-]#[O+].[C-]#[O+].[C-]#[O+].[C-]#[O+].[Fe+6].[Fe+6].[c-]1[c-][c-][cH-][c-]1.[c-]1[c-][c-][cH-][c-]1,9%,97% (active),97.9% (active),13%,97% (active),98.5% (active),1%,98% (active),96.8% (active),1%,97% (active),97.8% (active),-4%,97% (active),99% (active),5%,98% (active),93.1% (active)
CC(=O)[CH-]C(=O)c1ccccc1.CC(=O)[CH-]C(=O)c1ccccc1.C[C@]12CCC(=O)C=C1CC[C@@H]1C2CC[C@@]2(C)C1CC[C@]2(C)[O-].C[C@]12CCC(=O)C=C1CC[C@@H]1C2CC[C@@]2(C)C1CC[C@]2(C)[O-].Cl.[Ti+4] (stereo partly drawn),33%,76% (active),86.8% (active),26%,87% (active),85% (active),37%,93% (active),84.8% (active),13%,72% (active),86.1% (active),39%,94% (active),84.5% (active),37%,90% (active),81.2% (active)
